High-throughput results (PubChem)
The entries come from a sample that favours hits as a whole.
HT1080NT lethal – kills 2HG-producing HT-1080-NT fibrosarcoma cells. HT-1080-NT fibrosarcoma viability, CellTiter-Glo ATP luminescence, 48 h. Potency, µM (doses to about 46.1 µM), without a hit: at the top dose activity, negative = less viability, usual class: cytotoxic. 360,000 tested, 1.6% active;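 also: NT is the 2HG producing partner of a matched IDH1 knockdown line; potency is read from the fitted curve at half-maximal effect; 0% = DMSO-treated cells and -100% = media-only wells without cells; nearly all actives have a fitted effect of over 55% in size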
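Fibrosarcoma NT cells, 750 per well in 5% FBS RPMI, were exposed to compound for 48 hours. Viability: CellTiter-Glo luminescence.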
ALOX12 inh – inhibitors of human 12S-lipoxygenase ALOX12 | P18054 | purified 12hLO, xylenol orange hydroperoxide absorbance | Potency, µM (titrated, usually from 108 µM), without a hit: at the top dose activity change, negative = inhibition, actives largely listed as inhibitors | 580,000 tested, 1.1% active; also: potency is read from the fitted curve at half-maximal effect
Target sequence (P18054 whole entry, looked up): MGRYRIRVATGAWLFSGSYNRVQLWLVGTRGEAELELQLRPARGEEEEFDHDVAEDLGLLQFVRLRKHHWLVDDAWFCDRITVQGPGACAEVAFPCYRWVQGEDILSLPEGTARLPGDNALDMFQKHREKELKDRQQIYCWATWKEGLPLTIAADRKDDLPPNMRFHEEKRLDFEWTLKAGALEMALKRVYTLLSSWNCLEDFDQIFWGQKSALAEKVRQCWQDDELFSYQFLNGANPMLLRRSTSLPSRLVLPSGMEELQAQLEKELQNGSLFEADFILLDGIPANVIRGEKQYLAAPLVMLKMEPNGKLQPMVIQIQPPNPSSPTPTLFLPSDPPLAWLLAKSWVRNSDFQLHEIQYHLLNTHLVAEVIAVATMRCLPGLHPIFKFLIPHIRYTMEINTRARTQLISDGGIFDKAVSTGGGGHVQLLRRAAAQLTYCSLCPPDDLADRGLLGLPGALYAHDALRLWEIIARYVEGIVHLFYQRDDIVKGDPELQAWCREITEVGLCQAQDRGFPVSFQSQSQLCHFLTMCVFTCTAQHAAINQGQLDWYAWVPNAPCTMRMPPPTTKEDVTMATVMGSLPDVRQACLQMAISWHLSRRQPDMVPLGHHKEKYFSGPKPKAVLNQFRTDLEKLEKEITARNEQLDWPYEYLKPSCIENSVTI
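Hydroperoxide product was detected by ferrous iron/xylenol orange as the 573 to 405 nm absorbance ratio. Arachidonic acid at 40 uM (final) was turned over for 30 min at room temperature by 150 nM human 12hLO, pH 7.0 Hepes buffer, after 15 min compound preincubation.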
HT1080 IDH1KD tx – toxicity to HT-1080 IDH1 knockdown cells (counter line); HT-1080 IDH1 knockdown viability, ATP luminescence, 48 h; Potency, µM (titrated, usually from 46.1 µM), inactives show at the top dose activity, negative = toxicity, actives largely listed as cytotoxic; 360,000 tested, 2% active;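 also: potency is read from the fitted curve at half-maximal effect; 0% = DMSO wells and -100% = cell-free medium wells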
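HT-1080-IDH1KD cells (IDH1 knocked down), 750/well in RPMI with 5% FBS, treated with compound 48 h at 37 degrees C. Viability by CellTiter-Glo luminescence, normalised to DMSO and no-cell wells; concentration-response curves classed.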
DT40 TDP1 no CPT – qHTS for Inhibitors of human tyrosyl-DNA phosphodiesterase 1 (TDP1): qHTS in cells in absence of CPT; DT40 Tdp1-/- hTDP1 cells, no CPT, ATP luminescence, 48 h; Potency, µM (series often up to 46.2 µM), without a hit: at the highest dose activity change, negative = growth inhibition, actives largely listed as inhibitors; 420,000 tested, 15% active; also: potency is read from the fitted curve at half-maximal effect; nearly all actives have a fitted effect of over 55% in size
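Chicken DT40 Tdp1-/- cells stably complemented with human TDP1 were seeded at 400 cells/well with DMSO in place of 20 nM camptothecin. After compound pinning, cells grew at least 48 hr at 37 °C; viability read by CellTiter-Glo luminescence.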
IL1B secr inh – inhibitors of inflammasome signaling (IL-1 beta secretion); THP-1 LPS/ATP IL-1B secretion, AlphaLISA, 16 h; stronger effect = lower value; 360,000 tested, 4.7% active; AID 743279; activity change, % at 57.5 µM; in the data active = activity change below about -50%; inconclusive = mostly about -30% to -49%
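Secreted IL-1B measured by AlphaLISA bead assay after 16 h compound exposure of THP-1 cells; compounds (final up to 57.5 uM) added 1 h before LPS (250 ng/mL) and ATP (1.25 mM) stimulation; lower signal means less secretion.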
TDP1 cell CPT – growth inhibition of DT40 Tdp1-/-;hTDP1 cells with camptothecin (screen for TDP1 inhibitors); chicken DT40 Tdp1-/-;hTDP1 cells + 20 nM CPT, ATP luminescence, 48 h; Potency, µM (top dose mostly 46.2 µM), for the others: at the highest dose activity change, negative = growth inhibition, hits mostly inhibitors; AID 686979; 420,000 tested, 12% active; also: potency is read from the fitted curve at half-maximal effect; nearly all actives have a fitted effect of over 55% in size
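Cell growth measured by CellTiter-Glo luminescence after a minimum 48 h, 37 C compound exposure with 20 nM CPT in Tdp1-knockout DT40 cells stably expressing hTDP1, seeded 400/well; qHTS titration format.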
Active calls of the source: *; ? = inconclusive; nt = no result given; [ ] = dose if it differs, or a comment. Unless noted, calls follow the shape of the dose curve; as a rule, active = well fitted curve in the direction sought with a large enough effect; inconclusive = small, poorly fitted or top-dose-only effect, or another doubt; inactive = no such curve, though single readings can be large; an effect the other way counts as inactive or inconclusive. Unless noted, % is scaled to controls: 0 for no effect and ±100 for the full control effect.

SMILES	HT1080NT lethal	ALOX12 inh	HT1080 IDH1KD tx	DT40 TDP1 no CPT	IL1B secr inh	TDP1 cell CPT
CCn1cc2c(n1)-c1c(oc(C(=O)Nc3ccc(Br)cc3F)c1C)CC2	nt	-2.2%	nt	20.6µM*	nt	?
CC(=O)C12CC3CC(C1)CC(C(=O)O)(C3)C2	nt	20.7%	nt	nt	nt	nt
Cc1cccc(N2CCN(C(=O)c3cccs3)CC2)c1C	0.0%	?	-5.8%	?	-1.3	-29.1%
CC(C)c1ccc(NC(=O)CN2C(=O)NC3(CCCC3)C2=O)cc1	-6.8%	0.2%	-0.3%	?	-5.4	?
COc1ccc(OC)c(NC(=O)C2CCCN(S(=O)(=O)c3c(C)nn(C)c3C)C2)c1 (configuration not stated)	2.4%	-0.7%	7.1%	20.6µM*	-11.5	?
CC1CCCN(C(=O)c2ccccc2CSc2nc3ccccc3o2)C1 (configuration not stated)	nt	12.2%	nt	nt	nt	nt
CCOC(=O)c1cc2occc2n1CC(=O)Nc1ccc(OC)cc1OC	-3.6%	-26.7%	-5.7%	?	6.7	23.1µM*
Cc1ccccc1S(=O)(=O)N1CCC2(CC1)CC1C(=O)NCCN1C2 (configuration not stated)	nt	62.5%	nt	nt	nt	nt
CC(Oc1ccccc1Cl)C(=O)NN (configuration not stated)	nt	40.8%	nt	nt	nt	nt
Cc1cc(C)c2cc(CN(Cc3ccco3)C(=O)NCc3ccccc3)c(=O)[nH]c2c1	-17.5%	?	-19.4%	-9.8%	-58.2*	9.3%
Nc1c(Br)cc(Br)c2c1-c1ccc([N+](=O)[O-])cc1C2	2.3%	?	-25.8%	-4.9%	2.5	-21.8%
Clc1ccc(-n2ncc3c(NCc4ccco4)ncnc32)cc1	-14.1%	?	?	14.6µM*	0.0	?
CNC(=O)[C@H]1C[C@H](Oc2cccnc2)CN1C(=O)Nc1ccc2c(c1)OCCO2	nt	17.3%	nt	nt	nt	nt
COc1ccc(NS(=O)(=O)c2cc(C)ccc2NC(=O)c2cc(C)oc2C)cc1	0.581µM*	?	0.92µM*	0.581µM*	55.4	0.92µM*
COc1ccccc1C(=O)NCCc1nc2ccccc2[nH]1	12.0%	-2.2%	19.3%	-24.7%	-9.3	-4.1%
COc1ccccc1NC(=O)C1=C(C)Nc2c(C(=O)Nc3ccc(F)cc3)cnn2C1c1cccc([N+](=O)[O-])c1 (configuration not stated)	nt	-12.0%	nt	23.1µM*	nt	?
Cc1cc(C)c(NC(=O)CCc2c(C)noc2C)c(C)c1	2.0%	193.7%	7.4%	-9.2%	9.5	-11.2%
CCOC(=O)C(Cc1ccc(O)cc1)NC(=O)CNC(=O)C(CC(C)C)NC(=O)OC(C)(C)C (configuration not stated)	-13.6%	-11.0%	-6.8%	-16.6%	-98.7*	-2.4%
COc1cccc(N2C(=O)NC(=NC3CCCCC3)C23CCN(C(=O)c2ccccc2OC)CC3)c1	nt	1.8%[6.33 µM]	nt	nt	nt	nt
C=CCC[C@@H](Cc1ccc(F)cc1)C(=O)OC[C@@H](Cc1c[nH]c2ccccc12)NC(=O)[C@@H](CC=C)CC(=O)N[C@H](CO)Cc1ccccc1	-20.3%	-18.9%	-0.9%	?	-6.5	?
COc1cc2c(c(OC)c1)C(c1ccccc1OC(C)C)CC(=O)N2 (configuration not stated)	nt	4.4%	nt	nt	nt	nt
CNC(=S)N/N=C/C1=CCC2CC1C2(C)C (configuration not stated)	-21.8%	?	-10.0%	?	33.4	7.31µM*
CCC(=O)N1CCc2cc(OC)c(OC)cc2C1COc1ccc2c(C)cc(=O)oc2c1 (configuration not stated)	nt	-6.8%	nt	-26.4%	nt	-4.1%
C/C(=N\Nc1nc(C)cc(-c2ccccc2)n1)c1ccc(C)o1	-0.1%	0.0%	-9.8%	4.61µM*	-2.4	?
N#Cc1ccccc1NC(=O)c1ccccc1OCC(=O)Nc1ccc2c(c1)oc1ccccc12	5.6%	-3.1%	0.0%	?	29.4	?
SMILES	HT1080NT lethal	ALOX12 inh	HT1080 IDH1KD tx	DT40 TDP1 no CPT	IL1B secr inh	TDP1 cell CPT
CCCCNC(=O)Nc1nc2ccccc2s1	1.3%	-11.5%	18.6%	?	-78.0*	?
N#CCCn1c(=O)c(-c2cc(F)cc(F)c2)nc2cnc(OCc3ccccc3)nc21	nt	53.2%	nt	?	nt	-25.5%
Cc1ccc(C(=O)Nc2ccc(Cl)cn2)cc1	15.8µM*	0.6%	10µM*	8.2µM*	24.3	7.31µM*
O=C1Nc2ccc(Br)cc2/C1=N\N=C\C1=C(N2CCOCC2)C(=C/c2ccccc2)/CC1	0.7%	?	4.3%	10.3µM*	16.0	?
Cc1ccc(C(C)C)c(OCC(O)CN2CCN(CCO)CC2)c1 (configuration not stated)	-0.8%	10µM*	-3.1%	-8.1%	-18.8	-16.5%
CCc1ccccc1N(C(C)=O)c1nc(CCl)cs1	4.4%	-7.6%	13.4%	23.1µM*	-14.9	14.6µM*
COc1cc2c(cc1NC(=O)Cc1ccc(C)cc1)oc1ccccc12	?	-10.0%	28.3%	?	-15.4	?
COc1ccc(C(=O)CC(=O)C(=O)Nc2ccc(OC)c(Cl)c2)cc1	1.5%	0.0%	11.6%	?	-5.1	-22.1%
O=C(/C=C/c1ccccn1)NCC1Cc2cccc(-c3ncccn3)c2O1 (configuration not stated)	nt	-25.9%	nt	-12.0%	nt	2.3%
CCOc1ccc(NC(=O)CC2C(=O)OCCN2CC)cc1 (configuration not stated)	nt	-15.8%	nt	?	nt	8.2µM*
CC(=O)N[C@@H](C)C(=O)NCC1Cc2cc(C)cc(-c3cnccn3)c2O1 (some centres not stated)	nt	4.4%	nt	-1.7%	nt	-2.4%[9.04 µM]
Cn1ccnc1-c1ccc(N2CCCC(CO)(CCOc3ccccc3)C2)nn1 (configuration not stated)	nt	128.3%	nt	nt	nt	nt
Cc1cn(CC(=O)N2CCN(c3cccc(Cl)c3)C(=O)C2)c(=O)[nH]c1=O	nt	-18.3%	nt	nt	nt	nt
CC(=O)NC(c1ccccc1)c1nc(-c2cccc(C#N)c2)cs1 (configuration not stated)	-0.1%	0.6%	1.5%	?	-24.7	?
COc1ccccc1N=C1NC(=O)/C(=C/c2ccc(N(C)C)cc2)S1	7.31µM*	29.4%	3.26µM*	1.84µM*	4.4	2.06µM*
CC(C)NC(=O)c1onc(CSc2ccc(F)c(F)c2)c1C(=O)NC(C)C	0.4%	-10.2%	-2.9%	-10.9%	-24.3	?
CCC(C(=O)NCc1ccc2c(c1)CCN2C(=O)c1ccc(F)cc1)c1ccccc1 (configuration not stated)	nt	-1.2%	nt	0.9%	nt	3.7%
CCOc1ccc(CCNc2nc3ccccc3n3cnnc23)cc1OCC	-13.0%	11.8%	-2.8%	18.4µM*	4.9	?
CCCNC(=O)C1(C)CCCN(Cc2ccc(Cl)cc2)C1 (configuration not stated)	24.8%	16.8%	23.7%	?	0.0	?
Cc1cc2oc(C(=O)N(Cc3ccccc3)C3CCS(=O)(=O)C3)c(C)c2cc1C (configuration not stated)	-18.3%	0.0%	-10.3%	16.4µM*	-4.5	25.9µM*
CC(=O)NCC(=O)N1CCCC(C(=O)c2ccc(Oc3ccccc3)cc2)C1 (configuration not stated)	0.8%	-0.5%	-18.4%	?	-17.0	9.2µM*
Cc1ccc(C)c(OCCCNC2CCCC2)c1C	-28.5%	-37.1%	-3.9%	9.2µM*	-8.4	23.1µM*
COc1ccccc1CN(C)C(=O)c1cc(C)nc2ccccc12	-1.8%	-1.9%	-1.5%	16.4µM*	29.3	16.4µM*
O=C(COC(=O)c1ccc(OC(F)(F)F)cc1)Nc1ncccn1	-3.9%	-6.9%	0.0%	16.8%	4.1	20.6µM*
